For ten molecules, growth results are on record in PubChem BioAssay (NCI).

Among the test systems are HCT-15 colon; HT29 colon; SNB-19 CNS; U251 CNS; PC-3 prostate; SK-MEL-5 melanoma; UACC-62 melanoma; LOX IMVI melanoma; SK-MEL-2 melanoma; SN12C renal; UO-31 renal; TK-10 renal; ACHN renal; CAKI-1 renal; A498 renal; CCRF-CEM leukemia; MOLT-4 leukemia; EKVX NSCLC; SK-MEL-28 melanoma.
What all share (assay): NCI-60 one-dose screen, 48 h (100 = growth as untreated, 0 = no growth, -100 = all killed)
Holding throughout (conditions): 10 µM unless noted

This is part of a sample that, as a whole, favours compounds with a hit. Of some 83,000 tested, about 20% had one in any assay.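 48-hour exposure, single concentration, 96-well plates; percent growth endpoint where 0 means no net growth. Active: below 10.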 Unmarked numbers belong to inactive results. Active and inactive are the calls of the source.

Consider `Nc1cc2c([nH]c[n+]2CC#CCCl)c(SCC#CCCl)n1`, for which the growth with HCT-15 colon was -43.3% (active); in the experiment on HT29 colon it was -50.3% (active); in the experiment on SNB-19 CNS, -66.8% (active); with U251 CNS it was -64.8% (active); with PC-3 prostate, -20.3% (active); with SK-MEL-5 melanoma it was -93.3% (active). Further, the growth was -91.5% (active) in the experiment on UACC-62 melanoma; -91% (active) in the experiment with LOX IMVI melanoma; -30% (active) with SK-MEL-2 melanoma; -10.9% (active) with SN12C renal; -76.8% (active) with UO-31 renal; -4.18% (active) in the experiment on TK-10 renal. The growth was -34.7% (active) in the experiment on ACHN renal; 6.37% (active) with CAKI-1 renal; -52.1% (active) in the experiment on A498 renal; 8.89% (active) in the experiment on CCRF-CEM leukemia; -1.5% (active) in the experiment on MOLT-4 leukemia.
On to `O=[N+]([O-])c1cnc(Sc2ccncn2)s1`, for which the growth in the experiment on HCT-15 colon is -16% (active); with HT29 colon it was 55.5%; in the experiment on SNB-19 CNS it was 103%; with U251 CNS it was 91.9%; in the experiment with PC-3 prostate, 14.4%; with SK-MEL-5 melanoma, 88.2%. The growth in the experiment on UACC-62 melanoma was 70.4%; in the experiment with LOX IMVI melanoma, 64.5%; in the experiment on SK-MEL-2 melanoma it was -58% (active); in the experiment with EKVX NSCLC, 61.7%; with SN12C renal, 63.6%; in the experiment on UO-31 renal it was -88.3% (active). The growth in the experiment on TK-10 renal is 4.67% (active); with ACHN renal, -97.8% (active); in the experiment on A498 renal it was 88%; in the experiment on CCRF-CEM leukemia, -32.3% (active); in the experiment on MOLT-4 leukemia it was -42.3% (active).
On to `COc1ccc(C(=O)c2cc(OC)c(OC)c(OC)c2OC)cc1O`, for which the growth is 30.2% in the experiment on HCT-15 colon; 55.6% in the experiment with HT29 colon; 40.6% in the experiment on SNB-19 CNS; 33.4% with U251 CNS; 68.4% in the experiment with PC-3 prostate; 2.02% (active) with SK-MEL-5 melanoma. Further, the growth in the experiment with UACC-62 melanoma was 40.3%; in the experiment on LOX IMVI melanoma, 38.7%; in the experiment with EKVX NSCLC, 93.8%; with SN12C renal it was 40.5%; in the experiment with UO-31 renal, 56.5%; with TK-10 renal, 95.9%. Further, the growth is 54.5% in the experiment on ACHN renal, 55.4% in the experiment with CAKI-1 renal, 67.7% with A498 renal and 44.2% with MOLT-4 leukemia.
Turning to `O=C1NC(=C(Cl)Cl)/C(=N/S(=O)(=O)N2CCC(C3(C(F)(F)F)N=N3)CC2)N1`, the growth in the experiment on HCT-15 colon was -60.6% (active); in the experiment on HT29 colon it was -10.2% (active); with SNB-19 CNS, 86.7%; with U251 CNS, 45.2%; in the experiment with PC-3 prostate it was 89.6%; in the experiment on SK-MEL-5 melanoma it was 92%. For the same molecule, the growth with UACC-62 melanoma was 91.7%; with SK-MEL-28 melanoma, 99.1%; in the experiment with SK-MEL-2 melanoma, 101%; with EKVX NSCLC, 89.6%; with SN12C renal it was 87.7%; with UO-31 renal it was 85.7%. For the same molecule, the growth in the experiment with TK-10 renal was 97%; in the experiment on ACHN renal, 103%; in the experiment on CAKI-1 renal, 74.5%; in the experiment with A498 renal, 94.9%; with MOLT-4 leukemia, 54.9%.
On to `Brc1cccc(-c2cc(-c3ccc4nccnc4c3)[nH]n2)c1`, for which the growth in the experiment on HCT-15 colon was 9.57% [25 µM] (active); with HT29 colon, 5.66% [25 µM] (active); with SNB-19 CNS, 30.5% [25 µM]; in the experiment with U251 CNS, 21.7% [25 µM]; with PC-3 prostate, 27% [25 µM]; in the experiment on UACC-62 melanoma, 38.1% [25 µM]. Further, the growth with LOX IMVI melanoma is 18.6% [25 µM]; in the experiment with SK-MEL-28 melanoma, 64.9% [25 µM]; in the experiment with SK-MEL-2 melanoma, 46.3% [25 µM]; with EKVX NSCLC it was 16% [25 µM]; with SN12C renal it was 35.5% [25 µM]; in the experiment with UO-31 renal, 38.8% [25 µM]. The growth was 52.1% [25 µM] in the experiment on TK-10 renal; 39.6% [25 µM] in the experiment on ACHN renal; 29.4% [25 µM] in the experiment on CAKI-1 renal; -9.23% [25 µM] (active) in the experiment on A498 renal; 15.3% [25 µM] in the experiment on CCRF-CEM leukemia; 30.2% [25 µM] in the experiment with MOLT-4 leukemia.
On to `Cc1ccc(-c2nc(C(Cl)Cl)n3nc(-c4ccccc4)cc3n2)cc1`, for which the growth is -26.8% (active) in the experiment with HCT-15 colon; -43.6% (active) in the experiment on HT29 colon; 27.4% in the experiment with SNB-19 CNS; -42.1% (active) with U251 CNS; -13% (active) in the experiment on PC-3 prostate; 78.5% in the experiment on SK-MEL-5 melanoma. The growth in the experiment on UACC-62 melanoma was -8.44% (active); with SK-MEL-28 melanoma it was 85.9%; with SK-MEL-2 melanoma it was 55.9%; with EKVX NSCLC it was 35.3%; with SN12C renal, 70.4%; with UO-31 renal, 46.9%. For the same molecule, the growth in the experiment with TK-10 renal was -68.6% (active); in the experiment with ACHN renal it was 3.72% (active); in the experiment with CAKI-1 renal, 4.32% (active); in the experiment with A498 renal, 77.8%; in the experiment with MOLT-4 leukemia, 103%.
For the molecule `C=C1C(=O)O[C@H]2[C@H]1CC/C(Cn1cc(CNC(=O)c3cc4ccccc4[nH]3)nn1)=C\CC[C@@]1(C)O[C@@H]21`, the growth in the experiment with HCT-15 colon was 79.8%; in the experiment with HT29 colon it was 11.4%; in the experiment with SNB-19 CNS, 81.5%; with U251 CNS, 67.6%; with PC-3 prostate, 70.2%; in the experiment on UACC-62 melanoma, 49.8%. Further, the growth with LOX IMVI melanoma is -23.6% (active); in the experiment with SK-MEL-28 melanoma, 54.4%; with SK-MEL-2 melanoma, 59.6%; with EKVX NSCLC it was 86.9%; in the experiment on SN12C renal, 59.2%; with UO-31 renal it was 73.4%. Further, the growth in the experiment on TK-10 renal was 53%; in the experiment with ACHN renal it was 55.8%; in the experiment on CAKI-1 renal it was 80.8%; in the experiment on A498 renal, 106%; with CCRF-CEM leukemia, -18.8% (active); in the experiment with MOLT-4 leukemia it was 4.74% (active).
Take `COc1ccc2cc(-c3ccc(-c4ccc(C(=N)N)cc4)s3)ccc2c1`: the growth with HCT-15 colon was 62%; in the experiment on HT29 colon it was 19.8%; with SNB-19 CNS, 95.9%; with U251 CNS, 101%; in the experiment with PC-3 prostate, 88.6%; in the experiment on SK-MEL-5 melanoma, 94.8%. In addition, the growth is 99.3% with UACC-62 melanoma; 107% in the experiment with SK-MEL-28 melanoma; 103% with SK-MEL-2 melanoma; 104% in the experiment on EKVX NSCLC; 99.7% in the experiment with SN12C renal; 89.7% with UO-31 renal. Also, the growth was 48.1% in the experiment with TK-10 renal; 101% in the experiment on ACHN renal; 91% with CAKI-1 renal; 94.3% in the experiment with A498 renal; 94.3% in the experiment on MOLT-4 leukemia.
Consider `CSc1nc2c(c(=O)[nH]1)C(c1ccc(C)cc1)C=C(C(=O)O)N2` (stereo unspecified), for which the growth was 105% with HCT-15 colon; 118% in the experiment with HT29 colon; 133% with SNB-19 CNS; 109% with U251 CNS; 109% in the experiment with PC-3 prostate; 102% with SK-MEL-5 melanoma. Further, the growth with UACC-62 melanoma is 129%; in the experiment on SK-MEL-28 melanoma, 99.9%; in the experiment with SK-MEL-2 melanoma it was 120%; in the experiment on SN12C renal it was 120%; in the experiment with UO-31 renal it was 88.1%; with TK-10 renal it was 118%. Moreover, the growth is 106% in the experiment on ACHN renal, 88.6% with CAKI-1 renal, 93.1% in the experiment on A498 renal and 119% in the experiment on MOLT-4 leukemia.
`COc1ccc(-c2nc(SCCC(C)C)nc(Nc3ccc(F)c(Cl)c3)c2C#N)cc1`: the growth in the experiment with HCT-15 colon was 84.9%; in the experiment on HT29 colon, 75.9%; in the experiment on SNB-19 CNS, 77.9%; in the experiment on U251 CNS, 33.7%; in the experiment on PC-3 prostate, 80%; in the experiment with UACC-62 melanoma, 97.5%. The growth was 76.4% with LOX IMVI melanoma; 105% in the experiment on SK-MEL-28 melanoma; 120% with SK-MEL-2 melanoma; 55.7% with EKVX NSCLC; 56.7% in the experiment on SN12C renal; 56.6% in the experiment on UO-31 renal. The growth in the experiment with TK-10 renal is 62.6%; with ACHN renal, 47.8%; with CAKI-1 renal, 75.5%; in the experiment on A498 renal, 76.8%; in the experiment with CCRF-CEM leukemia it was 71%; with MOLT-4 leukemia, 86.1%.
